Several values for one entry are separate records, joined by “and”; a condition that tells them apart may be missing. Identical values can stand only once. Results filed as inconclusive are left out. Activity calls are given as the source filed them. Unless noted, calls come from the whole dose curve; as a rule, active = well fitted curve in the direction sought with a large enough effect; inconclusive = small, poorly fitted or top-dose-only effect, or another doubt; inactive = no such curve, though single readings can be large; an effect the other way counts as inactive or inconclusive.
Experiments:
[1] = target: Cellular tumor antigen p53 (Homo sapiens) (UniProt P04637); assay: Primary qHTS for small molecule compounds that upregulate eGFP-tagged delta133p53alpha (in N-terminal) cells. (AID 2060322); settings: NCI-H358 eGFP-delta133p53alpha fluorescence, 24 h; activation: hits give high values;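 note: series mostly up to about 56 µM; 0% = DMSO vehicle and 100% = reference activator; nearly all actives have a fitted effect of over 75% in size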
Method in brief: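 NCI-H358 cells pre-induced 24 h with 10 ng/ml doxycycline to express N-terminal eGFP-delta133p53alpha, then dosed 24 h at 37C without doxycycline; fixed, Hoechst-stained, GFP intensity by laser scanning cytometry, normalized to DMSO (0%) and 57.5 uM 5-azacytidine (100%).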

[2] = target: Aldehyde dehydrogenase, mitochondrial (Homo sapiens) (UniProt P05091); assay: qHTS for Inhibitors of the Aldehyde Dehydrogenase Family (ALDH2) Validation screens (AID 2061302; active = well fitted inhibition curve with a large enough effect; title and protocol of this record describe different tests;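 note: plate controls were DMSO vehicle for no effect and maximal DPI positive control response for full effect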)
[3] = target: Retinaldehyde dehydrogenase 3 (Homo sapiens) (UniProt P47895); assay: qHTS for Inhibitors of the Aldehyde Dehydrogenase Family (ALDH1A3) Validation screen (AID 2061312); note: % is set by controls: 0 for no effect and ±100 for the full control effect; nearly all actives have a fitted effect of over 45% in size

Chain of Cellular tumor antigen p53 (Homo sapiens) (P04637 whole entry, looked up): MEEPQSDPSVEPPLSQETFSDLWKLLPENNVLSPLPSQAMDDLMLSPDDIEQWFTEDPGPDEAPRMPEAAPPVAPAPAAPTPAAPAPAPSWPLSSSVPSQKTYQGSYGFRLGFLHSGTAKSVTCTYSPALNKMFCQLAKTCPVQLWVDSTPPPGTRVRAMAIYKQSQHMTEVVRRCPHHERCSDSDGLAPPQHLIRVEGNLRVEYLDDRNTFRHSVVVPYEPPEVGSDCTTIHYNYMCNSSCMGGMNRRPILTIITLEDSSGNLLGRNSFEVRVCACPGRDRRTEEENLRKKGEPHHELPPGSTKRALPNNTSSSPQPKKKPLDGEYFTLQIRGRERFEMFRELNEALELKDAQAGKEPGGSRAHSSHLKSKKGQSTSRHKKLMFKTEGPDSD

CN(C)CCCN1c2ccccc2Sc2ccc(Cl)cc21
inactive: activation [1] -15.3% | Potency [2] | Potency [3]

O=C1NC(=O)c2c1c(-c1ccccc1)cc1[nH]c3ccc(O)cc3c21
inactive: activation [1] -2.02% | Potency [2] | Potency [3]

CCN(CC)CCOCCOC(=O)C1(c2ccccc2)CCCC1
inactive: activation [1] -17.5% and -6.79% | Potency [2] | Potency [3]

Nc1nc2c(nc(Br)n2C2OC3COP(=O)(O)O[C@@H]3C2O)c(=O)[nH]1 (stereo partly specified)
inactive: activation [1] 29.4% | Potency [2] | Potency [3]

COc1cc(CNC(=O)CCCCCCC(C)C)ccc1O
inactive: activation [1] 0.736% | Potency [2] | Potency [3]

C=C1C(=O)O[C@@H]2[C@H]3O[C@]3(C)CCC=C(C)CC[C@@H]12
inactive: activation [1] -45% | Potency [2] | Potency [3]

NC1C=CC=C(C(=O)O)C1 (stereo unspecified)
inactive: activation [1] -22% | Potency [2] | Potency [3]

OCC1NCC(O)C(O)C1O (stereo unspecified)
inactive: activation [1] -36.6% | Potency [2] | Potency [3]

C=CC[C@H](N)C(=O)O
inactive: activation [1] -35.4% | Potency [2] | Potency [3]

OC[C@H]1O[C@@H](n2cnc3c(NC4CCCCC4)ncnc32)[C@H](O)[C@@H]1O
inactive: activation [1] 5.46% | Potency [2] | Potency [3]

Nc1c2c(nc3ccccc13)CCCC2O (stereo unspecified)
inactive: activation [1] 7.34% and -16.8% | Potency [2] | Potency [3]

CCN(CC)c1ncnc2c1ncn2[C@@H]1O[C@H](COP(=O)(O)OP(=O)(O)C(Br)(Br)P(=O)(O)O)[C@@H](O)[C@H]1O
inactive: activation [1] -18.4% | Potency [2] | Potency [3]

Source: PubChem BioAssay (NCATS)
